In PubChem BioAssay (NCATS):
Results filed as inconclusive are left out. Active and inactive are the calls of the source. Unless noted, calls come from the whole dose curve; as a rule, active = well fitted curve in the direction sought with a large enough effect; inconclusive = small, poorly fitted or top-dose-only effect, or another doubt; inactive = no such curve, though single readings can be large; an effect the other way counts as inactive or inconclusive.

Columns and labels:
[1] = target: Lysosomal acid glucosylceramidase (Homo sapiens) (UniProt P04062); assay: Glucocerebrosidase-p2 (AID 348; in the data active = potency below about 10 µM; note: potency is the fitted concentration of half-maximal effect); settings: purified GBA, blue fluorogenic substrate, 40 min
Chain of Lysosomal acid glucosylceramidase (Homo sapiens) (P04062 whole entry, looked up): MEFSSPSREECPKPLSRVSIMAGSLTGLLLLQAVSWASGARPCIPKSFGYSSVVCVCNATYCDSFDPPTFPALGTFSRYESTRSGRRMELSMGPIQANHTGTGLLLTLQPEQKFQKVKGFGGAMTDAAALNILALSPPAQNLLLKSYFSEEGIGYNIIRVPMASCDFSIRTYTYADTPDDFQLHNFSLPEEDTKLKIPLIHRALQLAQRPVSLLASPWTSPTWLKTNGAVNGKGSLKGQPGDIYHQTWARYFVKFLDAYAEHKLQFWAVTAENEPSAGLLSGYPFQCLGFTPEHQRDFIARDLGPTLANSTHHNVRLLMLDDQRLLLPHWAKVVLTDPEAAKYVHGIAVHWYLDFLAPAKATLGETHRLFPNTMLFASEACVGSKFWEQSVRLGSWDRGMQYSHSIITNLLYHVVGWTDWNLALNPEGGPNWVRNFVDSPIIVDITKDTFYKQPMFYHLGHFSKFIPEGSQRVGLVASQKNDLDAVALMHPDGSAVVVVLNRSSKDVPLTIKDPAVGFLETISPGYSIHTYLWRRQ
How it was run: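 Normal human glucocerebrosidase (0.2 nM) with blue fluorogenic substrate (80 uM final) in citrate/phosphate pH 5.9 with 10mM sodium taurocholate, 0.01% tween-20; 40 min RT, NaOH/glycine stop; fluorescence Ex 365/Em 440; AC50 from a titration from 0.6 nM upwards.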

[2] = target: Cytochrome P450 1A2 (Homo sapiens) (UniProt P05177); assay: p450-cyp1a2 (AID 410; calls by dose curve; note: potency is the fitted concentration of half-maximal effect;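 for activity change, negative = inhibition: -100% = full effect of reference inhibitor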); settings: recombinant CYP1A2, luciferin-ME demethylation, luminescence; series mostly up to 57 µM
Chain of Cytochrome P450 1A2 (Homo sapiens) (P05177 whole entry, looked up): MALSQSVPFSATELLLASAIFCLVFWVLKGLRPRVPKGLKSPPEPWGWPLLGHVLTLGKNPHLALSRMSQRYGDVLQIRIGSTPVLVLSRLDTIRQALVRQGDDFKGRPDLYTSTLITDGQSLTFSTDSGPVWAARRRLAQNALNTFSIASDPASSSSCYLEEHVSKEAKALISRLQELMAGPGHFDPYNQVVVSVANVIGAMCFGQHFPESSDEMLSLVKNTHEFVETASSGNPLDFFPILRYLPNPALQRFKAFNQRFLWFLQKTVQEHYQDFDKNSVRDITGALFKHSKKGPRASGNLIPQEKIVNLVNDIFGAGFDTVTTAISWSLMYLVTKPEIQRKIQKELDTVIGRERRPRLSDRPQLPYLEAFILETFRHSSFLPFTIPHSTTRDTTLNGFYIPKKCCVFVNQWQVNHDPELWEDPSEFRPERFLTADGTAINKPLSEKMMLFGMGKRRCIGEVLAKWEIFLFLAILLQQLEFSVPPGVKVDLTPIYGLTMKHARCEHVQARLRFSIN
How it was run: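 Read-out is luminescence from luciferin produced by CYP1A2 demethylation of Luciferin-ME (100uM, at Km). Detection reagent stopped the 60 min NADPH-dependent reaction; signals were normalized to 57 uM furafylline.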

[3] = NFAT Signaling Pathway (AID 444; active = well fitted curve in either direction with a large enough effect, not every such curve was filed as active;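 note: carbachol stimulus at about its EC50 of 1 µM final; % is set by controls: 0 for no effect and ±100 for the full control effect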); settings: Jurkat NFAT-bla M1, carbachol, beta-lactamase ratio, 5 h; at 7.69 µM (top of the series) unless noted
How it was run: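 Jurkat cells carrying an NFAT-driven β-lactamase reporter and co-transfected muscarinic M1 receptor were treated with compound plus carbachol (1 uM final, an EC50 level) for 5 h at 37 °C. CCF4 loading followed for 1 h at RT; 460/530 nm ratio gave %activity.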

[4] = target: Glucocorticoid receptor (Homo sapiens) (UniProt P04150); assay: GR-EFC Redistribution (AID 451; calls by dose curve; note: potency is the fitted concentration of half-maximal effect); settings: CHO-K1 GR-EFC translocation, beta-gal luminescence, 2 h
Chain of Glucocorticoid receptor (Homo sapiens) (P04150 whole entry, looked up, the tested form may be a part): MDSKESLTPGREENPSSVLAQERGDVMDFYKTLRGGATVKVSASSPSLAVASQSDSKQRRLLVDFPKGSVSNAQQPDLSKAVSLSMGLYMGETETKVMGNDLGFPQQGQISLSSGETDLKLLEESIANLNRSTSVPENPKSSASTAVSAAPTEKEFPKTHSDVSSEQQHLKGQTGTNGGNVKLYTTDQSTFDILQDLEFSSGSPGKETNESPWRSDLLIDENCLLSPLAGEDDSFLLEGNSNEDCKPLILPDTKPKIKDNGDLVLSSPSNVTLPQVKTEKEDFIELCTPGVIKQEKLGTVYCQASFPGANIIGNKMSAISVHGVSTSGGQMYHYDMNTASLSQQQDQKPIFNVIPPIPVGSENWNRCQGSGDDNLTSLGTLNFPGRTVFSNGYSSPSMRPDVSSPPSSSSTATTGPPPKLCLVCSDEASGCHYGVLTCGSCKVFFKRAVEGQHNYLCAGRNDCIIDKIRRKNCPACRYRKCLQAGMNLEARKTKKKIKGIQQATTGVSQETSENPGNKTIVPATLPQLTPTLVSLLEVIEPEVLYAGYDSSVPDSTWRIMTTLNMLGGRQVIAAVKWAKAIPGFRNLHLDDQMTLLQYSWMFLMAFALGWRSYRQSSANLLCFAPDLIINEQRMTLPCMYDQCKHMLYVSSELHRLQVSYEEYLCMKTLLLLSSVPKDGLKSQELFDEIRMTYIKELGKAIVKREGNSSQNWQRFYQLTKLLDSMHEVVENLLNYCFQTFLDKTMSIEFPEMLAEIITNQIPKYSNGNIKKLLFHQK
How it was run: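 CHO-K1 cells stably expressing nuclear-localized β-gal enzyme acceptor and GR fused C-terminally to the enzyme donor fragment; ligand-driven nuclear translocation restores β-gal by complementation. Compounds titrated up to 46 uM final, 2 h at 37 °C; luminescence read.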

[5] = target: 3',5'-cyclic-AMP phosphodiesterase 4B (Homo sapiens) (UniProt Q07343); assay: qHTS Assay for Inhibitors of PDE-IV (AID 607; active = well fitted activation curve with a large enough effect in the main read-out, with a control signal flat, not every such curve was filed as active; note: % of control where 0% means no effect); settings: HEK293 ACTOne CNG channel cells, membrane potential fluorescence; series mostly up to 22.9 µM
Chain of 3',5'-cyclic-AMP phosphodiesterase 4B (Homo sapiens) (Q07343 whole entry, looked up): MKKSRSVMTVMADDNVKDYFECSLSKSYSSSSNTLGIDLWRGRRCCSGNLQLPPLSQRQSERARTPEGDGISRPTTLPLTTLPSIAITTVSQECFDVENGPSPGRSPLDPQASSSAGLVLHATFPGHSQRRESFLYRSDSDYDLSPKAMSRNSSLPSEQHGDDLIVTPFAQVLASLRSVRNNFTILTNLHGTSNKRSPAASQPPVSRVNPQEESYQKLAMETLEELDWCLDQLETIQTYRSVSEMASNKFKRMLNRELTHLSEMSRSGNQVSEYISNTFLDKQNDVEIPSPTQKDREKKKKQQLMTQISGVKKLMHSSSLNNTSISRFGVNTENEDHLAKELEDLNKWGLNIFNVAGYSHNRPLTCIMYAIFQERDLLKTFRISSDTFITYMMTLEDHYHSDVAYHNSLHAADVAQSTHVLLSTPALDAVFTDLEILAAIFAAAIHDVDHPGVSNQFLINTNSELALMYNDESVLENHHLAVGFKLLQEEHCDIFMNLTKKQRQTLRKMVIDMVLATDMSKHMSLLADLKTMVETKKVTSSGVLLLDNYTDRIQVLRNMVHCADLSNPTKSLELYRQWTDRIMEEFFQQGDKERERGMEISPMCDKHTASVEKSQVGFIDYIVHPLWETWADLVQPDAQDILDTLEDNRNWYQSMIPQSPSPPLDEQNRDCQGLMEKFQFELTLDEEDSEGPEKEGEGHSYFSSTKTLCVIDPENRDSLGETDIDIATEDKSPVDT
How it was run: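 HEK293 ACTOne cells with CNG channel (1000/well), endogenous PDE4; membrane potential dye, compounds up to 22.9 uM final. Fluorescence Ex 535/Em 590; RO 20-1724 (100 uM final) as reference.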

[6] = target: Cytochrome P450 2C9 (Homo sapiens) (UniProt P11712); assay: qHTS Assay for Inhibitors and Substrates of Cytochrome P450 2C9 (AID 883); settings: recombinant CYP2C9, luciferin-H luminescence, 60 min; series mostly up to 57.1 µM; note: nearly all actives have a fitted effect of over 60% in size; note: potency is the fitted concentration of half-maximal effect
Chain of Cytochrome P450 2C9 (Homo sapiens) (P11712 whole entry, looked up): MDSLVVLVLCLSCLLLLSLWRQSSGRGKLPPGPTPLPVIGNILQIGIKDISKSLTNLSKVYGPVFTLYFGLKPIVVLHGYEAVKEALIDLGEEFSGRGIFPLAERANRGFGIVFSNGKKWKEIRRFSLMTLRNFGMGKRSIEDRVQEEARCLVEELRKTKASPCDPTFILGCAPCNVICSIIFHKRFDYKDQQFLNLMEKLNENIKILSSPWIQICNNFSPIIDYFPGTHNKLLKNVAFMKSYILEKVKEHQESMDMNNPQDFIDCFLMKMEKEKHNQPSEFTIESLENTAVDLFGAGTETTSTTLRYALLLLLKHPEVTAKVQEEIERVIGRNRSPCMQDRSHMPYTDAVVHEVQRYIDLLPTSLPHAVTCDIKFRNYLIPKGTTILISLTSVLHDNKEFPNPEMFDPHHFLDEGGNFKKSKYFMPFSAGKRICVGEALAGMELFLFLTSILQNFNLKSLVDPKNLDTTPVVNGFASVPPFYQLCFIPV
How it was run: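 Human CYP2C9 (10nM) hydroxylated Luciferin-H (100uM, at its KM) to luciferin in 25mM KPO4. Compound was preincubated 10 min at 37C, then NADPH regeneration started a 60 min reaction at 37C. Luminescence was read after detection reagent, normalized to 57uM sulphaphenazole.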

[7] = target: Cytochrome P450 3A4 (Homo sapiens) (UniProt P08684); assay: qHTS Assay for Activators of Cytochrome P450 3A4 (AID 885); settings: recombinant CYP3A4, Luciferin-PPXE luminescence, 60 min; series mostly up to 57.1 µM; note: nearly all actives have a fitted effect of over 65% in size
Chain of Cytochrome P450 3A4 (Homo sapiens) (P08684 whole entry, looked up): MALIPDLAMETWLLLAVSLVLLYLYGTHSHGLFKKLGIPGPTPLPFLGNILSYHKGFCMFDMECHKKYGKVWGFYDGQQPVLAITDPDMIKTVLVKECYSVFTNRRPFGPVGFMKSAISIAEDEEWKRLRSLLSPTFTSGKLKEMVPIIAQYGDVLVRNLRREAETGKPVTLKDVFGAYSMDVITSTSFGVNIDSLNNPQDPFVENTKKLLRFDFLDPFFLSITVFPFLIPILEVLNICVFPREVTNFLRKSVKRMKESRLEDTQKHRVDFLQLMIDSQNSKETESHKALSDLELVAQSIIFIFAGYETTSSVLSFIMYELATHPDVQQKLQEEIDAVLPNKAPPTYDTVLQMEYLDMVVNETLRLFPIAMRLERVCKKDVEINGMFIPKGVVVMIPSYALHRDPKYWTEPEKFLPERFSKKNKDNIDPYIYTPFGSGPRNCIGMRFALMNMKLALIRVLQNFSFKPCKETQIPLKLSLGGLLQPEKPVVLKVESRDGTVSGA
How it was run: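 Human CYP3A4 dealkylates Luciferin-PPXE to luciferin, which luciferase detection converts to light. Substrate was at its KM (25uM), buffer 200mM KPO4, reaction 60 min at RT.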

[8] = target: Dual specificity protein kinase CLK4 (Homo sapiens) (UniProt Q9HAZ1); assay: qHTS Assay for Inhibitors of CDC-like Kinase 4 (Kinase-Glo Assay) (AID 1770); settings: recombinant Clk4, Kinase-Glo ATP depletion luminescence; series mostly up to 66.7 µM; note: nearly all actives have a fitted effect of over 65% in size; note: potency is the fitted concentration of half-maximal effect
Chain of Dual specificity protein kinase CLK4 (Homo sapiens) (Q9HAZ1 whole entry, looked up): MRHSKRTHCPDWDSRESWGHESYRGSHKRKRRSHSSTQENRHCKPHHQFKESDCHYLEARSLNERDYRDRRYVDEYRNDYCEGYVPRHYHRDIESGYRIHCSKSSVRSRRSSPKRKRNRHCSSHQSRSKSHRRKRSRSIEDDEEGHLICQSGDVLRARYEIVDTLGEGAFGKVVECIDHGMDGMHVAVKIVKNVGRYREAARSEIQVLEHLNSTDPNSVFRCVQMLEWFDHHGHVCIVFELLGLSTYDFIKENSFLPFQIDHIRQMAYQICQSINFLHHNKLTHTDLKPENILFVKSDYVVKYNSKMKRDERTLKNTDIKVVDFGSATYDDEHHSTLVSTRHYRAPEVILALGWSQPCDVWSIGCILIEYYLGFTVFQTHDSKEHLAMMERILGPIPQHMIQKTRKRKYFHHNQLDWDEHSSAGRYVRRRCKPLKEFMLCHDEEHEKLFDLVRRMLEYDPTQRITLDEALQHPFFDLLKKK
How it was run: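 Readout: Kinase-Glo luminescence from ATP left after a 4.5 h room-temperature reaction of 25 nM Clk4 with 100 uM RS peptide and 1 uM ATP (final). Buffer: 25 mM Tris pH 7.5, 10 mM MgCl2.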

[9] = target: Dual specificity protein kinase CLK4 (Homo sapiens) (UniProt Q9HAZ1); assay: qHTS Assay for Inhibitors of CDC-like Kinase 4 (ADP-Glo Assay) (AID 1771); settings: recombinant CLK4, ADP-Glo luminescence; series mostly up to 80 µM; note: nearly all actives have a fitted effect of over 70% in size; note: potency is the fitted concentration of half-maximal effect
How it was run: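 In this ADP-Glo format, 1 uM ATP and 100 uM RS peptide served as substrates for 25 nM Clk4 in Mg2+/EGTA/DTT/Triton buffer; reactions ran 1 hr at room temperature before luminescent ADP quantification.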

[10] = target: Dual specificity protein kinase CLK4 (Homo sapiens) (UniProt Q9HAZ1); assay: qHTS Assay for Inhibitors of CDC-like Kinase 4 (ADP-FP Assay) (AID 1795); settings: Transcreener ADP fluorescence polarization; series mostly up to 50 µM; note: nearly all actives have a fitted effect of over 60% in size; note: potency is the fitted concentration of half-maximal effect
How it was run: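 FP readout: Orange Transcreener ADP2 tracer (4 nM) plus ADP antibody, read after 30 min at room temperature. Kinase step: 6.25 nM Clk4, 100 uM RS peptide, 1 uM ATP, pH 7.5, 1 h.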

[11] = target: Ubiquitin carboxyl-terminal hydrolase 1 (Homo sapiens) (UniProt O94782); assay: Inhibitors of USP1/UAF1: Pilot qHTS (AID 504865); settings: purified USP1/UAF1, Ub-rhodamine cleavage fluorescence; series mostly up to 54.9 µM;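 note: rhodamine fluorescence freed from ubiquitin-rhodamine substrate followed over time; top concentration of the series differs between compounds; % is set by controls: 0 for no effect and ±100 for the full control effect; nearly all actives have a fitted effect of over 35% in size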
Chain of Ubiquitin carboxyl-terminal hydrolase 1 (Homo sapiens) (O94782 whole entry, looked up): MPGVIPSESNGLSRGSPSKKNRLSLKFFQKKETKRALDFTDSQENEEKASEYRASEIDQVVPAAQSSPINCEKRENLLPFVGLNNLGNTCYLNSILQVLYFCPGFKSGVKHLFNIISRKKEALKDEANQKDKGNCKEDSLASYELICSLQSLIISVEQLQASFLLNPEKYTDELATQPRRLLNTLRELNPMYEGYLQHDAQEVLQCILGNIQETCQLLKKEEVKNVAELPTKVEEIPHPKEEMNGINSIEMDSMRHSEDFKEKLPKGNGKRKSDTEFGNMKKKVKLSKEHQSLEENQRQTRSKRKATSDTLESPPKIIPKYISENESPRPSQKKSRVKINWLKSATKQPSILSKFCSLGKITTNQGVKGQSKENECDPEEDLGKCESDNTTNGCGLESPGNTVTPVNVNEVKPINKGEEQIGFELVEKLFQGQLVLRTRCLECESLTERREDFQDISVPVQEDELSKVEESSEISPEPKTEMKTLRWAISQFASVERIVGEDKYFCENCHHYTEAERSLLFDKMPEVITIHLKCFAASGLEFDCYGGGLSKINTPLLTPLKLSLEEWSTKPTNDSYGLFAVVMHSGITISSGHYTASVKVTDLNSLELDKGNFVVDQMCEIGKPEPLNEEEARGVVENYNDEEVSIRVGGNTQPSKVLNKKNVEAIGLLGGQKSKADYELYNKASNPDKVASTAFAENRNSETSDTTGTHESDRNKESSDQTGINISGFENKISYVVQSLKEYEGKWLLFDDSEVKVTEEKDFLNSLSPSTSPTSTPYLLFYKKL
How it was run: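 1nM USP1/UAF1 + cpd, 15 min RT; start w/ Ub-Rho 150nM final; kinetic FL 480/540 nm, 6 reads q60 s. Buffer 50mM HEPES pH 7.8, 0.5mM EDTA, 1mM TCEP, 0.01% Tween-20, 0.1 mg/ml BSA.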

[12] = AP1 Signaling Pathway (AID 357; active = well fitted curve in either direction with a large enough effect, not every such curve was filed as active; note: % is set by controls: 0 for no effect and ±100 for the full control effect); settings: ME-180 AP-1-bla reporter, EGF-induced, beta-lactamase ratio, 5 h; at 7.69 µM (top of the series) unless noted
How it was run: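 ME-180 cells with beta-lactamase reporter under AP-1 response element, stimulated with EC50 EGF; compounds tested in titration series, 5 h at 37 °C. CCF4 substrate added 2.5 h at room temperature; 460/530 nm emission ratio gave %activity and AC50.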

[13] = Stat Signaling Pathway (AID 446; active = well fitted curve in either direction with a large enough effect, not every such curve was filed as active;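 note: ME-180 cervical cancer cells given 40 pM IL-6 alongside compound; SIE-controlled beta-lactamase reporter measured as 460/530 nm FRET emission ratio; % is set by controls: 0 for no effect and ±100 for the full control effect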); settings: ME-180 (cervical carcinoma) SIE beta-lactamase reporter, IL-6 stimulated, 5 h; series mostly up to 7.69 µM
How it was run: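 Normalization used AC90 stimulation (300 pM IL-6) and AC90 inhibition (125 nM pan-JAK inhibitor at 40 pM IL-6). The underlying signal is SIE-driven beta-lactamase in ME-180 cells after 5 h IL-6 exposure with compound.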

[14] = target: Glucocorticoid receptor (Homo sapiens) (UniProt P04150); assay: GR-GFP Redistribution (AID 450;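 active = compounds whose dose series gives a full or clear partial fitted curve of increased nuclear translocation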; note: potency is the fitted concentration of half-maximal effect); settings: U2OS GR-GFP nuclear translocation, laser cytometry, 2 h
[15] = target: Mitogen-activated protein kinase 10 (Mus musculus) (UniProt Q61831); assay: JNK3 AlphaScreen Assay (AID 530; active = well fitted curve in either direction with a large enough effect, not every such curve was filed as active;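 note: kinase came from lysate of stimulated human HepG2 cells; signal reports phosphorylation of biotinylated GST-cJun 1-79 at Ser73 with 10 µM ATP; % is set by controls: 0 for no effect and ±100 for the full control effect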); settings: JNK3 lysate, c-Jun phosphorylation; series mostly up to 57.1 µM
How it was run: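 Biotinylated GST-cJun(1-79) served as substrate for JNK3 in HepG2 lysates stimulated with IL-1beta and TNF-alpha. ATP was 10 uM final, pH 7.6. Ser73 phosphorylation was quantified by AlphaScreen (680 nm excitation).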

[16] = target: Cytochrome P450 3A4 (Homo sapiens) (UniProt P08684); assay: qHTS Assay for Inhibitors and Substrates of Cytochrome P450 3A4 (AID 884); settings: recombinant CYP3A4, Luciferin-PPXE luminescence; series mostly up to 57.1 µM; note: nearly all actives have a fitted effect of over 50% in size; note: potency is the fitted concentration of half-maximal effect
How it was run: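 Luminescent readout of luciferin produced by CYP3A4 (20 nM) dealkylation of Luciferin-PPXE, 25 uM (its KM). NADPH-driven reaction ran 60 min at RT after 10 min compound preincubation; data scaled to 57 uM ketoconazole as 100% inhibition.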

[17] = target: Cytochrome P450 2D6 (Homo sapiens) (UniProt P10635); assay: qHTS Assay for Inhibitors and Substrates of Cytochrome P450 2D6 (AID 891); settings: recombinant CYP2D6, luciferin-ME EGE luminescence; series mostly up to 57.1 µM; note: potency is the fitted concentration of half-maximal effect; nearly all actives have a fitted effect of over 60% in size
How it was run: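 Luminescent read-out of luciferin formed by 5 nM human CYP2D6 demethylating 30 uM Luciferin-ME EGE (Km level) over 60 min at room temperature after NADPH regeneration addition. Data normalized to full inhibition by 1.43 uM quinidine.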

Cn1cc(-c2nc3cnc(N4CCNCC4)nc3n(C3CC3)c2=O)c2ccccc21
inactive: Potency [1] > 11.4 µM | activity change, negative = inhibition [3] 28.9% | Potency [4] > 46 µM | Potency [5] | outcome [7] | Potency [8] | Potency [9] | Potency [10] | Potency [11]
active: Potency [2] 12.6 µM | Potency [6] 3.98 µM

COc1ccccc1CNc1ncncc1-c1ccc2c(c1)OCO2
inactive: activity change, negative = inhibition [12] -21.5% | activity change, negative = inhibition [3] -11.1% | outcome [13] | Potency [14] > 46 µM | Potency [4] > 46 µM | Potency [15] | outcome [7] | Potency [11]
active: Potency [2] 0.158 µM | Potency [16] 0.199 µM | Potency [17] 2.51 µM | Potency [8] 2.24 µM | Potency [9] 2 µM | Potency [10] 1 µM

CCNc1ncc2ncc(=O)n(Cc3ccc(F)cc3)c2n1
inactive: Potency [1] > 11.4 µM | activity change, negative = inhibition [12] -23.6% | activity change, negative = inhibition [3] 3% | Potency [4] > 46 µM | Potency [5] | outcome [7] | Potency [11]
active: Potency [2] 1 µM | Potency [8] 7.94 µM | Potency [9] 6.31 µM | Potency [10] 11.2 µM

COc1ccc(CNc2cc(-c3cccc(NS(C)(=O)=O)c3)ncn2)c(OC)c1
inactive: Potency [1] > 11.4 µM | activity change, negative = inhibition [3] -10.4% | Potency [14] > 46 µM | Potency [4] > 46 µM | Potency [15] | Potency [5] | activity change, negative = inhibition [6] 30.9% [at 2.29 µM] | outcome [7] | Potency [8] | Potency [9] | Potency [10] | Potency [11]
active: Potency [2] 15.8 µM | Potency [16] 2.51 µM

Cn1c(=O)c(-c2ccccc2)nc2cnc(N3CCOCC3)nc21
active: Potency [2] 2 µM
inactive: activity change, negative = inhibition [12] -2.38% | activity change, negative = inhibition [3] 3.19% | outcome [13] | Potency [14] > 9.22 µM | Potency [4] > 46 µM | Potency [5] | Potency [16] | Potency [8] | Potency [9] | Potency [10] | Potency [11]

COc1ccc(Oc2ncc3nc(-c4cccc(C#N)c4)c(=O)n(Cc4cccc(OC)c4)c3n2)cc1
inactive: activity change, negative = inhibition [12] 7.45% | Potency [2] | activity change, negative = inhibition [3] -6.12% | outcome [13] | Potency [14] > 9.22 µM | Potency [4] > 46 µM | Potency [5] | outcome [7] | Potency [8] | Potency [9] | Potency [10] | Potency [11]
active: Potency [16] 2 µM

Clc1ccccc1-c1nc(Nc2ccncc2)c2ccccc2n1
inactive: activity change, negative = inhibition [12] -2.96% | activity change, negative = inhibition [3] 8.97% | outcome [13] | Potency [15] | outcome [7]
active: Potency [2] 0.501 µM | Potency [16] 3.98 µM | Potency [8] 7.94 µM | Potency [9] 7.94 µM | Potency [10] 10 µM

COc1ccc(-c2nc3cnc(Oc4cccc(Cl)c4)nc3n(C[C@H]3CCCO3)c2=O)cc1
active: Potency [2] 5.01 µM | Potency [6] 5.01 µM
inactive: Potency [1] > 11.4 µM | activity change, negative = inhibition [12] -13.7% | Potency [14] > 9.22 µM | Potency [4] > 46 µM | Potency [5] | outcome [7] | Potency [8] | Potency [9] | Potency [10] | Potency [11]

O=c1c(CCc2ccccc2)nc2cnc(N3CCNCC3)nc2n1Cc1cccs1
inactive: Potency [1] > 11.4 µM | activity change, negative = inhibition [12] 7.64% | activity change, negative = inhibition [3] 3.16% | Potency [14] > 9.22 µM | Potency [4] > 46 µM | Potency [15] | Potency [5] | Potency [8] | Potency [9] | Potency [10] | Potency [11]

COc1ccccc1-c1nccc(N2CCN(C)CC2)n1
inactive: Potency [1] > 11.4 µM | activity change, negative = inhibition [12] 15.6% | activity change, negative = inhibition [3] -18.8% | outcome [13] | Potency [4] > 46 µM | Potency [15] | Potency [5] | Potency [8] | Potency [9] | Potency [10] | Potency [11]

CCNc1ncc2nc(CCc3ccccc3)c(=O)n(CCC#N)c2n1
inactive: activity change, negative = inhibition [12] -12.2% | activity change, negative = inhibition [3] -10.7% | outcome [13] | Potency [14] > 9.22 µM | outcome [7] | Potency [8] | Potency [9] | Potency [10] | Potency [11]
active: Potency [2] 3.98 µM | Potency [6] 6.31 µM | Potency [17] 0.158 µM
